Source: PubChem
Hits are enriched below; roughly 1.3% of the tested compounds scored in any of these assays.
Statin myotox sup: suppressors of statin myotoxicity in C2C12 myotubes, primary screen, cell-based, single point, plate reader; C2C12 myotubes + simvastatin, ATP luminescence, 48 h; scaled: DMSO 0, geranylgeraniol control 100; rescue of ATP level, % at 7.49 µM; hit rate 0.78% among 330,000;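 active = mean ATP rescue above about 67%, or every replicate alone reaching that limit, limit read from the data, passing the limit was not always enough; inconclusive = no clear call, values can overlap the other calls; inactive = mean under the limit and some replicate under it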;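 also: myotubes were challenged with 10 µM simvastatin during compound exposure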
Rce1 inhib: yeast Rce1p protease inhibitors, primary screen, biochemical, fluorescence, cell-free homogeneous | CAAX prenyl protease 2 (Saccharomyces cerevisiae (strain ATCC 204508 / S288c)), Q03530 | calls only | yeast membranes, quenched prenylated peptide cleavage fluorescence | hit rate 0.27% among 290,000;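 active = fall in fluorescence gain of 50% or more versus controls, with final raw signal at or below 3038400; inconclusive = same 50% fall but final raw signal above 3038400; inactive = fall in fluorescence gain under 50%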;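 also: plate controls were neutral control wells for no effect and wells lacking membranes for full effect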
Target sequence (Q03530 whole entry, looked up): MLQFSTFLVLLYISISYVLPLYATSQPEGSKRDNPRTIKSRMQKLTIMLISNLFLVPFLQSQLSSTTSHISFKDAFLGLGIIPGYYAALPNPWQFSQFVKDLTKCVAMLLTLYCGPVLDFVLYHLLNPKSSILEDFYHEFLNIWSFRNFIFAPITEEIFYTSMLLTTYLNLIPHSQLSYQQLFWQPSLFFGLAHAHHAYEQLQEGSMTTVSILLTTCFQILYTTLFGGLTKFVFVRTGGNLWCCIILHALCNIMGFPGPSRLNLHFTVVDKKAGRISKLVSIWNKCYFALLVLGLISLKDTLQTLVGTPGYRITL
AI-2 QS mod: Vibrio harveyi AI-2 quorum sensing modulators, primary screen, JMH597 strain, luminescence/OD600 ratio; Vibrio harveyi JMH597 AI-2 luminescence/OD600 ratio, 9 h; stronger effect = lower value; strain lacks LuxN and CqsS sensors; 0 = neutral-control median; activity change, % at 7.5 µM; hit rate 0.4% among 300,000; in the data active = activity change below about -75%, passing the limit was not always enough; inconclusive = no clear call, values can overlap the other calls;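 also: luminescence divided by OD600 gain over 9 h not by final OD600 alone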
HIF act: HIF pathway transcriptional activators, primary screen, cell-based, U2OS HRE-luciferase, luminescence; hit rate 0.32% among 300,000; U2OS HRE-luciferase reporter; normalized: DMSO 0%, desferrioxamine 100%; activation, % at 7.5 µM (by protocol); AID 1910, 2009;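 active = mean activation of at least 10% of the iron chelator positive control signal, with at least half of replicates also reaching 10%; inconclusive = mean and replicate majority disagree about reaching 10%; inactive = mean and most replicates under 10%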
PGC1a acetyl inh: inhibitors of PGC1a acetylation signal, primary screen, cell-based, U2OS, AlphaScreen, inhibitor mode | AlphaScreen anti-acetyl-lysine; with virally co-expressed GCN5 acetyltransferase | inhibition, % at 15.6 µM | hit rate 0.17% among 350,000 | AID 651687, 2012;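 active = every replicate shows inhibition of at least 40%; inconclusive = mean inhibition at least 40% but some replicate below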;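 also: 0% = neutral control wells and 100% = positive control wells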
Active calls of the source: *; i = inactive; ? = inconclusive; . = no result shown; + = active, no number.

SMILES	Statin myotox sup	Rce1 inhib	AI-2 QS mod	HIF act	PGC1a acetyl inh
C[C@H](CO)N1C[C@H](C)[C@H](CN(C)Cc2ccncc2)Oc2c(NS(=O)(=O)c3cccs3)cccc2C1=O	26.9	.	.	.	-2.8
O=C(CCN1C(=O)/C(=C/c2ccccc2)SC1=S)NCCCN1CCOCC1	38.3	.	.	-1.9	56.4*
O=C1OCCN1N1CCOC1=O	112.7*	.	.	.	-4.8
CC(C)CC#Cc1ccc2c(c1)O[C@@H](CN(C)Cc1ccncc1)[C@H](C)CN([C@H](C)CO)S2(=O)=O	-57.8	.	.	.	4.8
O=C(CCCc1ccccc1)Nc1ccccn1	3.7	i	5.5	15.0*	5.4
CCCN1C[C@H](C)[C@@H](OC)CN(C)C(=O)c2cc(NC(=O)NC3CCCCC3)ccc2OC[C@@H]1C	-10.4	.	.	.	.
C/C(=N\NC(=O)CNc1ccccc1Cl)C(C)(C)C	72.2*	i	10.2	1.0	7.7
CCC(=O)NC(c1ccc(C)cc1)c1cc([N+](=O)[O-])c2cccnc2c1O (configuration not stated)	.	i	-26.7	2.7	7.2
NC(=O)c1cccnc1Oc1ccc(Cl)cc1	1.0	i	3.8	-0.2	-9.4
COc1cc(OC)cc(C(=O)Nc2ccccc2C(=O)N2CCCC2)c1	114.8*	i	13.4	1.5	-2.0
Cn1cnc2nc[nH]c2c1=S	74.8*	.	.	.	6.9
C[C@H](CO)N1C[C@H](C)[C@@H](CN(C)S(=O)(=O)c2ccc(F)cc2)Oc2ccc(NC(=O)Cc3cn(C)c4ccccc34)cc2CC1=O	102.2*	.	.	.	7.5
Cc1cc(NC(=O)CCNS(=O)(=O)c2ccc3[nH]c(=O)oc3c2)ccc1Br	3.0	i	8.4	0.5	-3.1
CS(=O)(=O)c1nc(-c2cccs2)cc(C(F)(F)F)n1	.	i	-89.5*	-5.6	.
CCn1cc(CN2CCC(C(=O)Nc3cccc(-c4cscn4)c3)CC2)cn1	-14.7	i	7.0	0.1	-2.2
C[C@H](CO)N1C[C@H](C)[C@H](CN(C)C(=O)Nc2ccccc2)Oc2ccc(NC(=O)C3CCCCC3)cc2C1=O	-23.1	.	.	.	-3.6
Cc1ccc(C2(O)CN(c3ccccc3C)C3=[N+]2CCS3)cc1 (configuration not stated)	.	i	3.9	12.5*	.
COC(=O)c1ccccc1NCCO	6.7	i	3.4	0.0	.
C[C@H](CO)N1C[C@H](C)[C@H](CN(C)CC2CCCC2)Oc2ncc(-c3cccc(F)c3)cc2C1=O	.	.	.	.	8.7
Cc1cc(C)cc(NC(=O)CSc2ccc(-c3ccccn3)nn2)c1	-3.5	i	14.0	10.4*	7.4
CCCSC1=N/C(=C\c2ccc([N+](=O)[O-])o2)C(=O)S1	10.0	.	.	.	-15.1
CCC(C)(CCNC(=O)Cc1ccccc1)c1ccccc1OC (configuration not stated)	121.1*	i	11.5	-8.8	-6.7
CC1(Cc2ccccc2OC(F)(F)F)C(=O)Nc2ccc(S(=O)(=O)NC3CCCCC3)cc21 (configuration not stated)	132.1*	.	.	.	-24.6
O=C(c1ccccc1)N1CC2(C1)[C@@H](c1ccccc1)[C@@H](CO)N2CC1CC1	.	.	.	.	-5.4
CCS(=O)(=O)c1ccc(O)c(NC(=O)CCCC(=O)O)c1	6.7	i	12.5	0.1	13.5
SMILES	Statin myotox sup	Rce1 inhib	AI-2 QS mod	HIF act	PGC1a acetyl inh
COc1ccc(CNC(=O)Nc2ccc(OC)cc2)cc1	22.5	i	-5.2	0.3	18.8
O=C(Nc1ccccc1)C(Cl)C(=O)c1ccccc1 (configuration not stated)	11.4	i	-81.8*	-23.6	-1.1
CC(=O)c1cccc(NC(=O)c2ccc([N+](=O)[O-])o2)c1	11.6	i	?	2.7	-27.4
CCCc1cc(=O)[nH]c(NCCc2ccccc2)n1	-17.0	i	14.1	1.3	-12.6
C[C@H](O)C#Cc1ccc2c(c1)O[C@H](CN(C)C(=O)CN(C)C)[C@H](C)CN([C@H](C)CO)S2(=O)=O	.	.	.	.	6.3
Cc1cc(C)nc(SCc2nnc(SCC(=O)Nc3nc(-c4ccccc4)cs3)n2C)n1	12.9	i	13.0	0.0	17.9
O=C(NCc1ccco1)C(c1ccccc1)N(C(=O)Cc1cccs1)c1ccccc1 (configuration not stated)	125.2*	i	31.2	0.2	-15.1
Cc1ccc(CC(=O)c2ccc(Cl)cc2)cc1	133.1*	i	3.9	3.0	-1.4
COc1cccc(C#Cc2ccc3c(c2)O[C@H](CN(C)C)[C@@H](C)CN([C@H](C)CO)S3(=O)=O)c1	7.1	.	.	.	-14.2
CC(C)C12CN3CC(C(C)C)(CN(C1)C31C(=O)Nc3ccccc31)C2=O (configuration not stated)	90.0*	i	16.2	-0.3	-5.1
C[C@@H]1CN([C@H](C)CO)S(=O)(=O)c2ccc(C#CC(C)(C)O)cc2O[C@H]1CN(C)CC1CC1	.	.	.	.	-8.0
[O-][n+]1onc2c1CCc1nnccc1-2	84.2*	i	18.2	0.1	4.0
COc1ccc(S(=O)(=O)Nc2ccc3c(c2)C(=O)N([C@H](C)CO)C[C@H](C)[C@H](CN(C)S(=O)(=O)c2ccc(F)cc2)OCCCC[C@H](C)O3)cc1	107.4*	.	.	.	-20.1
O=C(OCC(=O)N1CCCC1=O)c1ccc(Cl)cc1[N+](=O)[O-]	-5.2	i	-81.2*	0.0	.
COc1ccc(NC(=O)Nc2cccc3c2O[C@@H](CN(C)Cc2ccc(C(F)(F)F)cc2)[C@@H](C)CN([C@@H](C)CO)C3=O)cc1	60.4	.	.	.	9.3
C=CCn1c(=O)c(C(=O)Nc2cccnc2)c(O)c2ccccc21	96.2*	i	20.9	-0.7	-8.8
COc1ccc(C(=O)Nc2n[nH]c(-c3ccncc3)n2)cc1	107.0*	i	30.5	-0.5	4.6
COc1ccc2c3c(n(C)c2c1)[C@@H](CO)N(C(=O)c1ccccc1)CC31CCN(C)CC1	.	.	.	.	-2.6
Cc1cc(Cl)c(S(=O)(=O)N2CC(C)OC(C)C2)cc1OCC(N)=O (configuration not stated)	135.5*	i	5.1	0.1	-17.4
N#C/C(=C/c1ccc(OCc2ccc(C(=O)O)cc2)c(Br)c1)c1cccc(F)c1	9.7	i	28.0	-0.3	96.1*
C[C@@H]1CN([C@H](C)CO)C(=O)c2cc(NC(=O)Nc3ccccc3)ccc2O[C@H]1CN(C)C(=O)Nc1ccc2c(c1)OCO2	.	.	.	.	-0.7
CCS(=O)(=O)c1ccc(O)c(NC(=O)/C=C/c2ccccc2)c1	.	i	-90.6*	0.6	.
FC(F)(F)c1cccc(-c2nnc(-c3ccccc3)c(N3CCOCC3)n2)c1	134.4*	i	7.6	-0.3	15.4
CC(Cc1cccs1)NC(=O)Nc1ccc([N+](=O)[O-])cc1 (configuration not stated)	.	+	91.8	0.8	.
